Screening data from PubChem BioAssay.
This excerpt belongs to a sample that is enriched for hits.
Dicer processing: blocks human Dicer maturation of pre-miR-21; z-score at 25 µM; cat-ELCCA pre-miR-21 Dicer processing, chemiluminescence; active compounds read high; 6% of 47,000 active; AID 1347074; in the data active = z-score above about 3, passing the limit was not always enough;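 also: plate controls were vehicle for no effect and no enzyme for full effect; higher signal means more uncleaved substrate so more Dicer inhibition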
Target sequence (Q9UPY3 whole entry, looked up): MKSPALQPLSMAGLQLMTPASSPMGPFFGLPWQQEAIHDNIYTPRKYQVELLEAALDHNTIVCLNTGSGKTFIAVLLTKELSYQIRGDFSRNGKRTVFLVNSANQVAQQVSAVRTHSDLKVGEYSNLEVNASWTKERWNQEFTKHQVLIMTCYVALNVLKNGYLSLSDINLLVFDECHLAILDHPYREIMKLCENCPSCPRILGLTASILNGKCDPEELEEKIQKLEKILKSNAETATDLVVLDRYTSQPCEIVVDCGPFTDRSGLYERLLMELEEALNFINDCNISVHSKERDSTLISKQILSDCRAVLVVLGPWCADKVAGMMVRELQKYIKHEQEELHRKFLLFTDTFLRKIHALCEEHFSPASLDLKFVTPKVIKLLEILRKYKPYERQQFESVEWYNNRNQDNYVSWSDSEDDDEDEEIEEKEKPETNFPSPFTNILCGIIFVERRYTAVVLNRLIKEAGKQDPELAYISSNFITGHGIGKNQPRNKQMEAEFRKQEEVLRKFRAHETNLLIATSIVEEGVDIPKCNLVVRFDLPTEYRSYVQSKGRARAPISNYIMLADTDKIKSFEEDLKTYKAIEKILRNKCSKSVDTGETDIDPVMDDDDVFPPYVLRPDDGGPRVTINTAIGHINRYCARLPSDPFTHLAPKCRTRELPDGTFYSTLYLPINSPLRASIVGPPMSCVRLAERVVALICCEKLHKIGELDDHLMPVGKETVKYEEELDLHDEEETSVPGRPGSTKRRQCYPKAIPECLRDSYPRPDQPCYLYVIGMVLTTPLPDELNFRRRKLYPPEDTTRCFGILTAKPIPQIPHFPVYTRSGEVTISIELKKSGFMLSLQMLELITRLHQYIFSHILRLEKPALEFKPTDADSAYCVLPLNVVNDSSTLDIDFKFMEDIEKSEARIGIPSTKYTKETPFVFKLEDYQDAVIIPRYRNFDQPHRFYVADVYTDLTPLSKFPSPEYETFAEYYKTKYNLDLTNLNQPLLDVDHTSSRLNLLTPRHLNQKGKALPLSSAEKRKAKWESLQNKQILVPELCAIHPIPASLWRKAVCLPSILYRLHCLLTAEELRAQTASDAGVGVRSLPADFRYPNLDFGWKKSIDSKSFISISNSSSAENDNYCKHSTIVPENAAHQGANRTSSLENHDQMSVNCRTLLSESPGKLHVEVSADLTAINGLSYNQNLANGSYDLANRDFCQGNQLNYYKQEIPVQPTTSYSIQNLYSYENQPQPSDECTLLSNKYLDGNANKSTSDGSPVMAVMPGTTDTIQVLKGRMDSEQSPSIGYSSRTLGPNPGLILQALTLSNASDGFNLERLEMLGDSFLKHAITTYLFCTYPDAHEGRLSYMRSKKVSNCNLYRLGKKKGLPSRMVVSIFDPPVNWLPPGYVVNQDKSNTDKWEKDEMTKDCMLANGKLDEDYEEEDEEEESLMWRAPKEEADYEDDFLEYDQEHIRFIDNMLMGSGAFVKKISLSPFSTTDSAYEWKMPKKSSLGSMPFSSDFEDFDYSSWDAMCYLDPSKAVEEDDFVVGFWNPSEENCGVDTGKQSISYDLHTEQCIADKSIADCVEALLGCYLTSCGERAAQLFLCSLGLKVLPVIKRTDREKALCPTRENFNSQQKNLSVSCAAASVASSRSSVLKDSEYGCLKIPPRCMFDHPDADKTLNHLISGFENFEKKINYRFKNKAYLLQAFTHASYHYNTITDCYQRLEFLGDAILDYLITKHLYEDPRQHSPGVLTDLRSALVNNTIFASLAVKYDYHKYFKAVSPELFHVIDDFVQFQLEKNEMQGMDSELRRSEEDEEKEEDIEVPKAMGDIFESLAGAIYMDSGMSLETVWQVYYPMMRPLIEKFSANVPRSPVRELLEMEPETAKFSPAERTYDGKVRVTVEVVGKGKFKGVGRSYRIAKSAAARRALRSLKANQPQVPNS
Active calls of the source: *.

SMILES	Dicer processing
CC1=C(C#N)C(c2ccc(C(F)(F)F)cc2Cl)C2=C(CCCC2=O)N1 (centres undefined)	-1.6
CCn1c(=S)ccc2cc(OC)ccc21	2
COc1ccc(Nc2nc(N)nc(CN3CCCCC3)n2)cc1	-1.1
CC(=O)Nc1ccc(-n2sc3c(c2=S)-c2ccccc2NC3(C)C)cc1	5.3*
CCCN1C(=O)C2(/C(=C(/O)c3ccc(C)cc3)C(=O)C(=O)N2CCOC)c2ccccc21 (centres undefined)	1.2
O=C(Cn1nc(-c2ccc(Cl)cc2)c2ccccc2c1=O)c1ccccc1	-0.85
Cc1ccc2c(n1)CC(C)(C)C/C2=N/O	-0.07
Cc1ccc(/C=N/Nc2ncnc3sc(-c4ccccc4)cc23)o1	3.8*
O=C(Nc1cccnc1)c1cc2n(n1)C(C(F)(F)F)CC(c1ccco1)N2 (centres undefined)	0
Clc1cc(Cl)c2c(c1)C=C1CCCCC1(N1CCCC1)O2 (centres undefined)	0.79
CN(C)c1ccc(/C=C/c2nc(-c3ccccc3O)n[nH]2)cc1	3
Cc1cc(/C=N\Nc2ccc([N+](=O)[O-])cc2)c2c(C)ccc(C(C)C)cc1-2	4.4
CC1(C)CC(CCN)(Cc2ccccc2)CCO1 (centres undefined)	0.44
CC1(C)CC(=O)C=C(SCc2c(Cl)cccc2Cl)S1	0.78
O=C(Nc1cc(C(F)(F)F)cc(C(F)(F)F)c1)Nc1cc2ccccc2s1	3*
COC(=O)C1=C(C(=O)c2ccc(C)cc2)C(c2ccccc2OC)n2nnnc2N1 (centres undefined)	0.5
COc1ccc(C2Oc3ccccc3C3CC(c4ccccc4O)=NN32)cc1O (centres undefined)	1.6
COc1cc2ncnc(SCC(=O)NNC(=O)C(C)C)c2cc1OC	-1.5
Clc1ccccc1SCSc1ccccc1Cl	1.7
c1ccc2[nH]c(CN3CCCCC3)nc2c1	-0.54
CC(C)(C)NC(=O)c1cc2c(n(-c3ccc(Cl)cc3)c1=O)CCCC2=O	0.69
Cn1ccnc1SCC(=O)Nc1nc2ccccc2s1	-0.98
CC(Sc1nc2c(N)ncnc2n1Cc1ccccc1)C(=O)O (centres undefined)	-0.84
CCCOC(=O)C1=C(C)NC2=C(C(=O)CC(C)(C)C2)C1c1ccc(OC)c(Br)c1 (centres undefined)	5.7
COC(=O)c1sc(NC(C)=O)nc1C	-0.11
SMILES	Dicer processing
COC(=O)C1=C(C)NC2=C(C(=O)c3ccccc32)C1c1cccs1 (centres undefined)	-6.3
Nc1nc(-c2ccccc2)cc(=O)[nH]1	0.66
CCOC(=O)CSc1nc2ccccc2[nH]1	-0.04
Oc1cc2c(cc1C(c1ccc(C(F)(F)F)cc1)N1CCOCC1)OCO2 (centres undefined)	6.5*
CCCOC(=O)COc1ccc2c(=O)c(Oc3cc(C)cc(C)c3)coc2c1	1.9
Cc1ccc(S(=O)(=O)N(C(=O)c2cccnc2)c2ccc3oc(=O)sc3c2)c(C)c1	8.4*
Clc1ccc(C2=Nn3c(CSc4ccccc4)nnc3SC2)cc1	-0.33
CCOC(=O)c1csc(-n2cccc2)n1	2.7
CCOc1ccc(C(Nc2ccccn2)c2ccc3ccc(C)nc3c2O)cc1 (centres undefined)	-2.3
CN(C)c1ncnc2c1[nH]c1ccccc12	3.5*
O=C(Nc1ccc(Cl)cc1)OCc1cccc(COC(=O)Nc2ccc(Cl)cc2)c1F	0.87
Cc1cccc(NC(c2ccc(F)cc2)c2ccc3ccc(C)nc3c2O)n1 (centres undefined)	-0.14
N#CCC(=O)N(Cc1ccccc1)C(=O)Nc1cccc(Cl)c1	-0.32
O=C(NCc1csc(-c2cccs2)n1)Nc1cc(F)cc2c1OCOC2	0.2
O=S(=O)(CS(=O)(=O)c1cccc(Cl)c1)c1cccc(Cl)c1	-0.73
CCC(=O)Oc1cc(C)c2sc3ccccc3c(=O)c2c1	4.4*
CCCCC1(CNc2ccc(C)c([N+](=O)[O-])c2)C(=O)N(c2ccccc2)N(c2ccccc2)C1=O	2.2
CC1c2ccsc2CCN1S(C)(=O)=O (centres undefined)	-0.25
COc1cccc(C2Sc3ccccc3NC3=C2C(=O)c2ccccc23)c1OC (centres undefined)	3.6*
Cc1ccc(S(=O)(=O)Nc2ccc(O)c(S(=O)(=O)c3ccc(C)cc3)c2)cc1	4*
COC(=O)c1ccsc1NC(=O)CN1c2cccc3cccc(c23)S1(=O)=O	1.9
CCc1ccc(C2C(C(=O)OC)=C(C)NC3=C2C(=O)CCC3)s1 (centres undefined)	-0.98
CCC(Sc1nnc2sc3ccccc3n12)C(=O)O (centres undefined)	0.69
Cc1ccc2ncnc(NC(CO)C(=O)O)c2c1 (centres undefined)	1.8
O=[N+]([O-])c1ccc(Oc2cncc(Cl)c2)c(-c2nnc(-c3cccc(Cl)c3)o2)c1	-0.02
SMILES	Dicer processing
O=C(Nc1ccc(Br)c(C(F)(F)F)c1)c1csc(-c2cccc(Cl)c2Cl)n1	1.3
CCOC(=O)/C(C)=N/Nc1ccccc1	-1
C#CCN1C(=O)c2ccccc2S1(=O)=O	2.6
COc1ccc2c(c1)c(=O)oc1c(C)c(OC(C)C(=O)O)ccc12 (centres undefined)	-0.4
CC12CN(S(=O)(=O)c3ccccc3)CC(C)(CN(S(=O)(=O)c3ccccc3)C1)C2=O	1.1
O=C1C2C3c4ccccc4C(CO)(c4ccccc43)C2C(=O)N1c1ccccc1Cl (centres undefined)	0.88
CC(C)=N/N=C1/N=C(c2ccc(Cl)cc2)CS1	5.2*
O=C(Nc1ccc(Cl)cc1)c1cscc1Sc1ccc(Cl)cc1	0.85
Cc1ccc(S(=O)(=O)NC(=O)Oc2ccccc2N2CCOCC2)cc1	0.55
O=C1CSC(c2ccc(Cl)cc2)N1CCN1CCCCC1 (centres undefined)	-0.24
C=CCN1C(=O)C2(/C(=C(/O)c3ccc(F)cc3)C(=O)C(=O)N2CCN2CCOCC2)c2ccccc21 (centres undefined)	4.5*
CCN(CC)S(=O)(=O)c1ccc(N2C(=O)CC3(CCCC3)C2=O)c(Cl)c1	-0.74
Cc1cc2nc(-c3ccc(N)cc3)oc2cc1C	0.76
O=C(C1=NOC2(C(=O)c3ccccc3C2=O)C1c1ccccc1)c1ccccc1 (centres undefined)	3.9*
Clc1cccc(Cl)c1CSc1ncc2ccccn12	1.2
Cc1ccc(C2OC3(C(=O)c4ccccc4C3=O)C3C(=O)N(c4cccc(Cl)c4)C(=O)C23)cc1 (centres undefined)	-0.17
Cc1cc(NNC(=O)c2ccccc2Cl)nc2c1c(C)nn2C	-0.63
O=C(O)c1cc2cc(OCc3ccccc3)ccc2[nH]1	-0.97
Fc1ccc(-c2nc3c4c5c(sc4ncn3n2)CCCC5)cc1	4*
CC1(C)CC(=O)c2c(csc2S(C)(=O)=O)C1	1.7
COC(=O)c1ccc(Cn2nc([N+](=O)[O-])cc2C)cc1	0.16
Nc1ccccc1C(=O)NNC(=O)c1ccccc1Cl	-0.1
CCOc1cc(O)c(-c2n[nH]c(C)c2Oc2ccccc2)cc1CC	2.4
CC(C)n1c(NCCO)nc2ccccc21	-0.94
Cc1cc2n(n1)C(c1ccc(N3CCOCC3)cc1)Nc1c(C)cccc1-2 (centres undefined)	3.8*
CSc1cccc(NC(=O)NCc2ccccc2)c1C	-0.74
Nc1cccc(-c2nc3cc(Cl)ccc3o2)c1	4.5*
Cc1ccc(-c2csc(NC(=O)C3C4C=CC(O4)C3C(=O)O)n2)cc1 (centres undefined)	-1.1
